Test results from PubChem BioAssay AID2553 (Johns Hopkins Ion Channel Center, 2010).
About 3,300 (1.1%) of roughly 310,000 compounds were called active.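 The calls were made as follows: active = B-score under library mean minus 3 SD, initial fluorescence not abnormally high, positive integrated signal ratio; inactive = the rest.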 Shown is part of a subset that was picked to be rich in actives.

Molecular target: Short transient receptor potential channel 6 (Mus musculus) (UniProt Q61143)
Test: mouse TRPC6 channel inhibitors, primary screen, cell-based, HEK293, membrane potential dye (AID 2553);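 as to B-score: B-score derived from integrated fluorescence ratio over the kinetic read; more negative B-score means stronger inhibition of depolarization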
Settings: ACh-evoked depolarization, at 10 µM; hits give low values

Sequence of Short transient receptor potential channel 6 (Mus musculus) (Q61143 whole entry, looked up): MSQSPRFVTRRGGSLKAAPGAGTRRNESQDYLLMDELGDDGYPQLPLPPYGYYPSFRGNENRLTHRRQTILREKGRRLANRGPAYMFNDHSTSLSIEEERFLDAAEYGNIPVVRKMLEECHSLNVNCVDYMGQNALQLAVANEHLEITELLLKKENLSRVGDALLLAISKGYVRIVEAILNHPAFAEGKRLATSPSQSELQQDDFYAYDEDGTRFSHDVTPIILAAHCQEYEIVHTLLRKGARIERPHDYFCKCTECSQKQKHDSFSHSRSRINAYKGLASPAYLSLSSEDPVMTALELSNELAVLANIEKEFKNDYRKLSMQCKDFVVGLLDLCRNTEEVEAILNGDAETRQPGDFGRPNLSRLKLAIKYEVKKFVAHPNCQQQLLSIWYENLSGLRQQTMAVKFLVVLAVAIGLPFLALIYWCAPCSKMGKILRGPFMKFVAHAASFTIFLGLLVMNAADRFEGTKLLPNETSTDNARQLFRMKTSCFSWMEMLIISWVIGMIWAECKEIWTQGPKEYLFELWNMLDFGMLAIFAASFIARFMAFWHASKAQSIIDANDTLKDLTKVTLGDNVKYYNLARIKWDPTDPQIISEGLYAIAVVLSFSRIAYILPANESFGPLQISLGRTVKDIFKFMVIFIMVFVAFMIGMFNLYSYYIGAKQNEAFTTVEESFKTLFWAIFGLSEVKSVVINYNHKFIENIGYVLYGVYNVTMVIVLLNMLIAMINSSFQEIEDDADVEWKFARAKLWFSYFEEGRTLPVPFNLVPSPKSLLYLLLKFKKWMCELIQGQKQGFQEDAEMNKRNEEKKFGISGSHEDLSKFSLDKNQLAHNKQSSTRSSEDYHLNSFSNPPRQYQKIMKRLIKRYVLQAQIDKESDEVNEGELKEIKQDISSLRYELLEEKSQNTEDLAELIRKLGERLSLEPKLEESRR

Compound | B-score
COCc1cc(OC(=O)N(C)C)nc(-c2ccc(C)c(Cl)c2)n1 | inactive
Cc1nc2ccccn2c1P(=S)(N1CCCCC1)N1CCCCC1 | inactive
CCN1CCN(c2ccc([N+](=O)[O-])cc2C#N)CC1 | inactive
N[C@@H](Cc1c[nH]c2ccccc12)c1nnc(SCc2c(F)cccc2Cl)o1 | inactive
CC1=C2C(=O)C3C(CC=C4CC(OC5OC(O)C(O)C(O)C5CO)CCC43C)C2CCC12OC1CC(C)CNC1C2C (stereo not given) | inactive
COc1c(O)ccc2c1-c1c3c(cc4c1C(C2)N(C)CC4)OCO3 (stereo not given) | inactive
C[N+]12CN3CN(CN(C3)C1)C2 | inactive
N=c1ccccn1Cc1ccccc1 | inactive
O=c1[nH]c(O)c(C=Nc2cc(F)cc(F)c2)c(=O)[nH]1 | inactive
CCOP(=O)(OCC)C(NC(=O)c1ccc(C)cc1)C(Cl)(Cl)Cl (stereo not given) | inactive
CN1CCN(c2cc(N3CCNCC3)ccc2[N+](=O)[O-])CC1 | -9.48 (active)
NCCc1c[nH]c2ccc(O)cc12 | inactive
CCOP(=S)(OCC)C(O)CCCCCn1c(=O)c(F)cn(C2CCCO2)c1=O (stereo not given) | inactive
CN1CCN(Cc2ccc(OC(F)(F)F)cc2)CC1 | inactive
COc1ccc(Br)cc1CNCCc1cccc(Cl)c1 | inactive
CC1=CC(=Cc2sc3ccccc3[n+]2C)C=C(C)O1 | -5.72 (active)
CCOc1cccc(=NC2CCCCC2)c2c(C)[nH]c(C)c12 | -8.34 (active)
CCCCCCCCCCCCn1ccc(=N)cc1 | -8.97 (active)
COc1ccccc1NC(=O)N1C[C@@H]2C[C@@H](C1)c1cccc(=O)n1C2 | inactive
c1ccc(CC2CCCCN2)cc1 (stereo not given) | inactive
c1ccc(C2NCc3ccccc3-n3cccc32)cc1 (stereo not given) | inactive
Cc1nc2ccc(N3CCN(C)CC3)cc2nc1C | inactive
COc1cccc(-c2nc3ccc(N4CCN(C)CC4)cc3[nH]2)c1 | -9.09 (active)
CC(C)(C)[C@]1(O)C[C@@H]2OC(=O)C[C@@]23C(=O)O[C@@H]2OC(=O)[C@H](O)[C@]213 | inactive
CC1=C(C(=O)Nc2ccccc2)S(=O)(=O)CCO1 | inactive
CC(Cc1ccccc1)NC=O (stereo not given) | inactive
Cc1cccc(OP(=O)(Oc2cccc(C)c2)OC(c2ccccc2)C(F)(F)F)c1 (stereo not given) | inactive
Cc1nn(Cc2ccccc2Cl)c(Cl)c1C(=O)OC(C(=O)NC(N)=O)C(C)C (stereo not given) | inactive
CC1(C)Cc2c(C#N)c(N3CCNCC3)nc(-c3ccco3)c2CS1 | -5.98 (active)
CCCCCCN=C(CC)c1c(O)n(CCCC)c(=O)[nH]c1=O | inactive
